ST2 IL33 inh – blocks human ST2 binding to IL-33 | Q01638 | 78,000 compounds, 2.3% hits | AlphaLISA ST2-Fc/biotin-IL-33 interaction, 1 h | AID 1259354 | inhibition, % for hits at 17 µM; in the data active means inhibition above about 30%
Target sequence (Q01638 whole entry, looked up): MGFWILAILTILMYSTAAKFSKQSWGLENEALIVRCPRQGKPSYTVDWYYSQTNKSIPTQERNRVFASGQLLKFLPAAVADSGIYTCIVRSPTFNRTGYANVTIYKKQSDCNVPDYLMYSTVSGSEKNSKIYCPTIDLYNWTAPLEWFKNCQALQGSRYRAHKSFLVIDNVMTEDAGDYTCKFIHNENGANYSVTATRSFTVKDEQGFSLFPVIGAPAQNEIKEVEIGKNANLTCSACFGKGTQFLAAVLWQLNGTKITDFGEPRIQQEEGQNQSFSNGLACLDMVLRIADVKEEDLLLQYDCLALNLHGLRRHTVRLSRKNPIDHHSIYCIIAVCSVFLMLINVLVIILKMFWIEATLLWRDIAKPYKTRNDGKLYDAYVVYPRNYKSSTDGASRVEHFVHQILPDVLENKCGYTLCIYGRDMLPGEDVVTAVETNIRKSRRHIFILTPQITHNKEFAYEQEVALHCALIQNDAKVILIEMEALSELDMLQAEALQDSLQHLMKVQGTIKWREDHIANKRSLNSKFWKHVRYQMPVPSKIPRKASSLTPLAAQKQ
Active calls of the source: *. This excerpt belongs to a sample that is enriched for hits.

Results for O=C(NCCc1cccc(Cl)c1)c1ccc([N+](=O)[O-])cc1Cl ?
ST2 IL33 inh: inactive

Results for COC(=O)[C@@H]1Cc2ncn(C(C)C)c2CN1S(=O)(=O)c1ccc(C#N)cc1 ?
ST2 IL33 inh: 35%*

Results for COc1cccc(/C=C2/C(=O)NN(c3ccc(C)c(Cl)c3)C2=O)c1 ?
ST2 IL33 inh: inactive

What do the screens show for `O=[N+]([O-])c1cc(Nc2ccccc2)c(C=Nc2ccccc2)c([N+](=O)[O-])c1`?
ST2 IL33 inh: 66%*

What do the screens show for `COCCN1CCCC(O)(CN2CCN(Cc3nccn3C)CC2)C1=O` (configuration not stated)?
ST2 IL33 inh: inactive

How did COc1ccc2nc([C@H]3CCN(C(=O)CCC(=O)O)C3)[nH]c2c1 do in these assays?
ST2 IL33 inh: inactive

How did CC(C)Cn1cc(C(=O)NCCN2CCOCC2)c2c3ccccc3n(C)c2c1=O do in these assays?
ST2 IL33 inh: inactive

What do the screens show for `O=C1CC(c2ccc(Cl)cc2)CC2=C1C(c1ccc(F)cc1)Nc1ccccc1N2` (configuration not stated)?
ST2 IL33 inh: inactive

How did Oc1oc(-c2ccccc2)nc1C=Nc1cccc(Cl)c1 do in these assays?
ST2 IL33 inh: inactive

What do the screens show for `COc1cc(Cl)c(C)cc1NC(=O)c1coc(=O)c2ccccc12`?
ST2 IL33 inh: inactive

What do the screens show for `O=c1cc(-c2ccc(O)cc2)oc2c(C3OCC(O)C(O)C3O)c(O)c(C3OC(CO)C(O)C(O)C3O)c(O)c12` (configuration not stated)?
ST2 IL33 inh: inactive

What do the screens show for `O=C1Nc2ccccc2N(O)N1c1ccc([N+](=O)[O-])cc1`?
ST2 IL33 inh: inactive

Results for COc1cc(/C=C2\C(=O)N(c3ccc(C(=O)O)cc3)N=C2C)cc(Cl)c1O ?
ST2 IL33 inh: inactive

How did COc1ccc(C2SCCN2S(=O)(=O)c2ccc(Br)cc2)cc1[N+](=O)[O-] (configuration not stated) do in these assays?
ST2 IL33 inh: inactive

What do the screens show for `CC(=O)c1ccc2c(c1)c1ccccc1n2C(C)C`?
ST2 IL33 inh: inactive

What do the screens show for `COc1ccc2cc3cc(C(=O)Nc4cc(Cl)ccc4OC)oc3nc2c1`?
ST2 IL33 inh: inactive

Results for Cn1c2nc3ccc(Br)cc3c-2nc2ccccc21 ?
ST2 IL33 inh: 37%*

Results for COc1ccc(C2=Nn3c(nnc3-c3ccccc3Cl)SC2)cc1 ?
ST2 IL33 inh: inactive

What do the screens show for `CC(C)n1ccnc1CN1CCOC(CC2CCCCC2)C1` (configuration not stated)?
ST2 IL33 inh: inactive

Results for Cc1ccn2c(NC3CCCC3)c(-c3ccccn3)nc2c1 ?
ST2 IL33 inh: 38%*

What do the screens show for `Cc1ccc(/C=C2\C(=O)Nc3ccc(Br)cc32)o1`?
ST2 IL33 inh: 30%*

How did COc1ccc(N=Cc2c(O)n(-c3ccccc3C)c(=O)c3ccccc23)cc1OC do in these assays?
ST2 IL33 inh: 48%*

What do the screens show for `Cc1cc([N+](=O)[O-])ccc1NC(=O)COc1ccc(C(C)C)cc1`?
ST2 IL33 inh: inactive

What do the screens show for `Cc1ccc(N2NC(=O)/C(=C/c3ccc(-c4cccc([N+](=O)[O-])c4)o3)C2=O)cc1C`?
ST2 IL33 inh: 61%*

What do the screens show for `Brc1cnc2nc(COc3ccccc3)[nH]c2c1`?
ST2 IL33 inh: 35%*

Results for CN1CCN(c2nc3c(c(=O)n(C)c(=O)n3C)n2Cc2ccc(Cl)c(Cl)c2)CC1 ?
ST2 IL33 inh: inactive

How did O=C1CCC(=O)N(O)CCCCCNC(=O)CCC(=O)N(O)CCOCCNC(=O)CCC(=O)N(O)CCCCCN1 do in these assays?
ST2 IL33 inh: inactive

How did COc1ccc(Cl)cc1S(=O)(=O)N1CCN(c2cc(-c3ccc(C)cc3)ncn2)CC1 do in these assays?
ST2 IL33 inh: inactive

How did O=C(c1ccccc1)N1CCCCC1 do in these assays?
ST2 IL33 inh: inactive

Results for COc1ccc(Cc2ccc(OC)cc2)cc1 ?
ST2 IL33 inh: inactive

Results for COc1cc2c(cc1OC)C(C(=O)N1CCC(C(N)=O)CC1)C(c1cccs1)N(C)C2=O (configuration not stated) ?
ST2 IL33 inh: inactive

What do the screens show for `O=C(Cn1nc(-c2ccccc2)ccc1=O)NCCN1CCC(Cc2ccccc2)CC1`?
ST2 IL33 inh: inactive

Results for CC1CCc2cc(F)ccc2N1C(=O)c1ccc([N+](=O)[O-])cc1 (configuration not stated) ?
ST2 IL33 inh: inactive

Results for COc1ccc(C=Nc2c(C)n(C)n(-c3ccccc3)c2=O)cc1Br ?
ST2 IL33 inh: inactive

How did O=C(C1c2ccccc2C(=O)N2CCc3ccccc3C12)N1CCN(C2CCCCC2)CC1 (configuration not stated) do in these assays?
ST2 IL33 inh: inactive

How did O=C1c2ccccc2C(=O)N1CN(C(=O)c1ccccc1)c1ccc(F)cc1 do in these assays?
ST2 IL33 inh: 77%*

Results for COc1cc(/C=C2/SC(=Nc3ccccc3Cl)NC2=O)cc(OC)c1 ?
ST2 IL33 inh: inactive

Results for CCCCOc1ccc(-c2cnc(S(C)(=O)=O)nc2)cc1 ?
ST2 IL33 inh: inactive

What do the screens show for `CCOc1cc(C(=O)Nc2c(C)cccc2C)ccc1Cl`?
ST2 IL33 inh: inactive

What do the screens show for `C=C1C2(C(=O)N3CCC(c4cccc(OC)c4OC)C3)CC[C@@H](C2)C1(C)C` (some centres not stated)?
ST2 IL33 inh: inactive

How did COc1ccc(OCc2cc(C(=O)N(C)C(C)c3ccon3)n[nH]2)c(Cl)c1 (configuration not stated) do in these assays?
ST2 IL33 inh: inactive

What do the screens show for `CC(C)(C)S(=O)(=O)CCC#N`?
ST2 IL33 inh: inactive

Results for O=C1CC(N(CCc2ccccc2)C(=O)c2cccc(F)c2)C(=O)N1c1ccc(F)cc1 (configuration not stated) ?
ST2 IL33 inh: inactive

What do the screens show for `COc1ccc(C2CC(c3ccc(C)cc3)=NN2S(=O)(=O)c2ccccc2)cc1` (configuration not stated)?
ST2 IL33 inh: inactive

What do the screens show for `O=C1N(Cc2cccnc2)C(=O)C2(CCN(Cc3ccccc3Cl)CC2)N1CCc1ccccc1`?
ST2 IL33 inh: inactive

How did CC(O)C(=O)NS(=O)(=O)c1ccc(Br)cc1 (configuration not stated) do in these assays?
ST2 IL33 inh: inactive

How did O=C(Nc1cccc(C(F)(F)F)c1)N[C@H]1[C@H](O)[C@@H](N2CCCCC2)[C@@H]2OC[C@H]1O2 do in these assays?
ST2 IL33 inh: inactive

What do the screens show for `Cc1cnc(NC(=O)c2ccc(CN(C)Cc3cnc(N)nc3)cc2)s1`?
ST2 IL33 inh: inactive

Results for CC1CCC2C(=O)N(c3ccc(Cl)cc3O)C(=O)C2C1 (configuration not stated) ?
ST2 IL33 inh: inactive

What do the screens show for `CC(C)Cc1ccc(S(=O)(=O)Nc2ccccc2Br)cc1`?
ST2 IL33 inh: inactive

What do the screens show for `CCCCn1c(C)nc2c(sc3nc4c(cc32)COC(C)(C)C4)c1=O`?
ST2 IL33 inh: inactive

How did Cc1cc2c(cc1O)NC(=O)CC2c1cc(=O)n2c3c(cccc13)CCC2 (configuration not stated) do in these assays?
ST2 IL33 inh: inactive

How did CC1=CC(C)(C)Nc2ccc(OC(=O)c3ccc4c(c3)OCO4)cc21 do in these assays?
ST2 IL33 inh: 30%*

Results for Cn1c(=O)c(-c2ccccc2N)nc2cc3ccccc3cc21 ?
ST2 IL33 inh: 32%*

How did CC(C)C(NC(=O)c1cc2ccccc2o1)c1nnc2n1CCNCC2 (configuration not stated) do in these assays?
ST2 IL33 inh: inactive

Results for C=CC(C)(O)CC/C=C(\C)CCC(O)C(C)(C)O (configuration not stated) ?
ST2 IL33 inh: 43%*

Results for COc1cccc2c1OCC(C(=O)N1CCc3c(nc(C)[nH]c3=O)C1)C2 (configuration not stated) ?
ST2 IL33 inh: inactive

Results for COc1ccc(N2CN=c3s/c(=C\c4ccc(OC)c(OC)c4)c(=O)n3C2)cc1 ?
ST2 IL33 inh: 35%*

What do the screens show for `O=C(NCCCN1CCOCC1)C1C2C=CC3(CN(Cc4ccccc4Cl)C(=O)C13)O2` (configuration not stated)?
ST2 IL33 inh: inactive

What do the screens show for `COc1ccccc1C(=O)N/C(=C\c1ccc(Br)cc1)C(=O)O`?
ST2 IL33 inh: inactive

How did O=C(Nc1c(C(=O)Nc2ccccc2F)oc2ccccc12)c1cccc(F)c1 do in these assays?
ST2 IL33 inh: inactive
